The text below walks through data of PubChem BioAssay (NCATS).

The structures appear in SMILES notation. Records with an inconclusive call do not appear. Active and inactive are the calls of the source. The call rests on the fitted dose curve; in most records, active means well fitted curve in the direction sought with a large enough effect; inconclusive means small, poorly fitted or top-dose-only effect, or another doubt; inactive means no such curve, though single readings can be large; an effect the other way counts as inactive or inconclusive.

One assay has as its target Furin (Homo sapiens) (UniProt P09958). Kind of assay: Furin counterscreen qHTS for Zika virus inhibitors (AID 1347149). Further: nearly all actives have a fitted effect of over 70% in size. Further: potency means the concentration at half of the fitted maximal effect. Summed up:
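Counterscreen measures cleavage of 2 microM BOC-RVRR-AMC, below its ~15 microM Km, by 5 nM full-length human furin at pH 7.0 after a 15-min compound preincubation. Inhibition derives from the 15-min fluorescence increase at 37C.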
(In general: A counterscreen serves to expose hits that act by an unwanted route or on another target.)

A short description of assay [1]: Confirmatory screen GU Rhodamine qHTS for Zika virus inhibitors qHTS (AID 1347157). Further: nearly all actives have a fitted effect of over 70% in size. Further: potency means the concentration at half of the fitted maximal effect. In a few lines: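 A qHTS format was used, with compound concentrations ranging up to 114 microM. Each compound was preincubated with 25 nM NS2B-NS3 protease, and the substrate was then added at 1.5 microM. Curves were fitted with a 4-parameter Hill model.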
Assay [2] is described as follows: Tertiary RLuc qRT-PCR qHTS assay for Zika virus inhibitors (AID 1347169). Further: top concentration of the series differs between compounds; nearly all actives have a fitted effect of over 55% in size. In a few lines: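 Vero, 1,000 cells/well, o/n 37 C; cpd pinned in DMSO; ZIKV-RLuc Cambodian, MOI 1-2, 48-72 h 37 C; live-cell RLuc substrate, lum read at 1-1.5 h.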
In general terms: Real-time PCR tracks product formation cycle by cycle.

Assay [3] is described as follows: Confirmation and Secondary Assay for Modulators of Hemoglobin Beta Chain Splicing at IVS2 654 locus (AID 910).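 Further: HeLa cells stably carrying EGFP split by mutant beta-globin IVS2-654 intron.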 Summed up: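 Readout: per-well total peak green fluorescence (488 nm ex, 500–520 nm em) from objects 5–250 µm, reflecting correct splicing of an EGFP-654 reporter. Compounds were applied for 2 days at 37 °C to overnight-plated HeLa EGFP-654 cells; controls were DMSO and 500 nM IVS2-654 PNA.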

The nature of assay [4]: Confirmation and Secondary Assay for Modulators of Hemoglobin Beta Chain Splicing at IVS2 705 locus (AID 930).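 Further: HeLa cells stably expressing the EGFP-705 splicing reporter; GFP fluorescence per well restored by corrected splicing of the IVS2-705 intron in EGFP; series mostly up to about 46 µM.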 Summed up: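 Read-out: total peak GFP fluorescence per well (488 nm excitation, 500-520 nm emission) by laser-scanning cytometry. Cells: HeLa EGFP-705 splicing reporter, 2 days compound exposure in Optimem/2% FCS.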
For assay [5], the target named is Glutathione peroxidase 1 (Homo sapiens) (UniProt P07203). Kind of assay: Primary qHTS Assay for Inhibitors of Recombinant Selenoprotein Glutathione Peroxidase 1 (GPX1) (AID 1845191). Further: nearly all actives have a fitted effect of over 65% in size. In a few lines: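 NADPH consumption tracked by fluorescence at 340/450 nm between t=0 and t=15 min, room temperature. Final mix: 10 nM GPX1, 100 nM glutathione reductase, 1 mM GSH, 0.5 mM NADPH, 0.5 mM cumene hydroperoxide, 0.01% BSA; 30 min compound–enzyme preincubation.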
Chain of Glutathione peroxidase 1 (Homo sapiens) (P07203 whole entry, looked up): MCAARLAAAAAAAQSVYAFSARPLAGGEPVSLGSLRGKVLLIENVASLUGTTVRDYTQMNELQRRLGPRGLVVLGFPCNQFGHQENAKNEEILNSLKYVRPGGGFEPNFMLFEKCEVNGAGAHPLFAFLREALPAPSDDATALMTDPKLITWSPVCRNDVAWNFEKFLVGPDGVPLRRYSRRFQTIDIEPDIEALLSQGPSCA
On the technique in general: In qHTS, concentration-response curves come from the screen itself.

Assay [6] can be described thus: Confirmatory screen NINDS Rhodamine qHTS for Zika virus inhibitors (AID 1347161).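 Further: purified Zika NS2B-NS3 protease with linked NS2B cofactor domain and Rhodamine110 peptide substrate; series mostly up to about 110 µM; nearly all actives have a fitted effect of over 60% in size.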 In a few lines:
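Rhodamine110-peptide cleavage (1.5 µM substrate) by 25 nM linked NS2B-NS3 enzyme at pH 8.0 (Tris, Tween 20), after 15 min RT preincubation with compounds; 15-min fluorescence change normalized to controls and Hill-fitted.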

Assay [7] deals with Calcium and integrin-binding protein 1 (Homo sapiens) (UniProt Q99828). The experiment in a line: Primary qHTS for Identification of Calcium Integrin Binding Protein 1 (CIB1) Competitor (AID 1508620).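 Further: GST tagged CIB1 binding a fluorescein labelled alphaIIb integrin peptide tracer; top concentration of the series differs between compounds.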 Summed up: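 CIB1-GST (1 uM final) and compound incubated 15 min at room temperature before adding FITC-alphaIIb peptide tracer (100 nM final). Competition for binding read by fluorescence polarization (ex 480, em 540) after another 15 min at room temperature.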
Chain of Calcium and integrin-binding protein 1 (Homo sapiens) (Q99828 whole entry, looked up): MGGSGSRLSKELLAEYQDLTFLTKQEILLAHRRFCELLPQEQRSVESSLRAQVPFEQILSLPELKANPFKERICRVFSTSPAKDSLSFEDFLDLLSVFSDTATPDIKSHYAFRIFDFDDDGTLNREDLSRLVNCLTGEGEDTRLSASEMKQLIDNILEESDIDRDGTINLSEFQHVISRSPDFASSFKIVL

Assay [8] is described as follows: ZIKV-mCherry secondary qHTS for Zika virus inhibitors (AID 1347158). Further: top concentration of the series differs between compounds. Summed up:
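Compounds were tested in Vero monkey kidney cells infected with recombinant mCherry-expressing Zika virus at MOI 1 for 48-72 h at 37 °C. Fixed cells were nuclear-stained and imaged, and infection rate was taken as the fraction of mCherry-positive cells.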

Chain of Furin (Homo sapiens) (P09958 whole entry, looked up): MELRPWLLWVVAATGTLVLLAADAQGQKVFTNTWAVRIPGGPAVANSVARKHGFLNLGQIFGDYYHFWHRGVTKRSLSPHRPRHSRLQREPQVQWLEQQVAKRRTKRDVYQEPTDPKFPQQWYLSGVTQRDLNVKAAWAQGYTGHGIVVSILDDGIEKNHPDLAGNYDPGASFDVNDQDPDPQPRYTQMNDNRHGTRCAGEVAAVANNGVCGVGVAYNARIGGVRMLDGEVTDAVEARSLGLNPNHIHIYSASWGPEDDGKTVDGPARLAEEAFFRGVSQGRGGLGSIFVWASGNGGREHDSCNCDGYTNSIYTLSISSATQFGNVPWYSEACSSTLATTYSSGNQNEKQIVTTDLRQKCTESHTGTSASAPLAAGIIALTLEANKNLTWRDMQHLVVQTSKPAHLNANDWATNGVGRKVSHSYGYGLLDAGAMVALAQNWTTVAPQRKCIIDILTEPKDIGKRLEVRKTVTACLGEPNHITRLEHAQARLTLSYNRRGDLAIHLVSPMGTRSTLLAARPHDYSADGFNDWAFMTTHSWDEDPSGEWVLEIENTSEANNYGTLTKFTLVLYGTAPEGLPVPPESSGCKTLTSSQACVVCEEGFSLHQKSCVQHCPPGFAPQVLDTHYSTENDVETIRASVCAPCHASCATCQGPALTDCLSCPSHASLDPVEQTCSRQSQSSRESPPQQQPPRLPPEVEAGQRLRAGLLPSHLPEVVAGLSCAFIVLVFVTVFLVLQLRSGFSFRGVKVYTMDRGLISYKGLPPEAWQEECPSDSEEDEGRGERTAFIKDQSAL

For the compound `O=C(OCC#CCSc1nnc(-c2cccc3ccccc23)o1)c1ccc(C(F)(F)F)cc1`, the Potency with Furin (Homo sapiens) was 41.8 µM (active). The Potency result in assay [1] and in assay [2] was “inactive” throughout.

`CCCCc1nn2c(=O)cc(COC(=O)c3ccc(NC(=O)c4cccc(OC)c4)cc3)nc2s1`: in the assay with Furin (Homo sapiens), the Potency is 41.8 µM (active). For the same compound, the Potency entry in [1] and in [2] was “inactive” each time.

On to `CCOc1ccc(C(=O)Nc2ccccc2C(=O)OCc2cc(=O)n3nc(C4CC4)sc3n2)cc1`, for which the Potency result (in the assay with Furin (Homo sapiens); in assay [1]; in [2]) was “inactive” each time.

Regarding `NC(Cc1cc(I)c(Oc2cc(I)c(O)c(I)c2)c(I)c1)C(=O)O` (stereo not given), the result in assay [3] and in [4] was inactive. For the same compound, the Potency result (with Furin (Homo sapiens); in [2]; in assay [5]) was “inactive” each time. The Potency in [1] is 31.6 µM (active).

As to `COCCOC(=O)c1c(C)n(S(=O)(=O)c2ccc(C)cc2)c2ccc(NS(=O)(=O)c3ccc(C)cc3)cc12`, the Potency entry (with Furin (Homo sapiens); in assay [1]; in assay [6]; in assay [2]) was “inactive” each time.

On to `O=C(OCC#CCSc1nnc(-c2cccc3ccccc23)o1)c1cccc(C(F)(F)F)c1`, for which, in the assay with Furin (Homo sapiens), the Potency is 37.3 µM (active). The Potency result in assay [1], in assay [6] and in assay [2] was “inactive” throughout. The result in [7] was inactive.

`O=C(Nc1ccccc1C(=O)OCc1cc(=O)n2nc(C3CC3)sc2n1)c1cccc(F)c1`: the Potency entry (with Furin (Homo sapiens); in assay [1]; in assay [6]; in [2]) was “inactive” each time.

With `O=C(Nc1cccc(C(=O)OCc2cc(=O)n3c4c(sc3n2)CCCC4)c1)c1ccc(Cl)cc1`, the Potency with Furin (Homo sapiens) was 52.7 µM (active). Also, the Potency result in assay [1] and in [2] was “inactive” each time.

For the compound `COc1ccc(C(=O)Nc2cccc(C(=O)OCc3cc(=O)n4c5c(sc4n3)CCCC5)c2)cc1`, in the assay with Furin (Homo sapiens), the Potency was 66.3 µM (active). Moreover, the Potency entry in assay [1] and in assay [2] was “inactive” each time.

Take `COC(=O)c1c(NC(=O)c2cc3nc(-c4ccc(Br)cc4)cc(C(F)(F)F)n3n2)sc2c1CCCC2`: the Potency result (with Furin (Homo sapiens); in [1]; in assay [6]; in assay [2]) was “inactive” throughout.

Take `COc1ccc(/C=C(\C#N)c2nc(-c3cc4c(ccc5ccccc54)oc3=O)cs2)cc1O`: the Potency entry (in the assay with Furin (Homo sapiens); in assay [8]) was “inactive” throughout.

As for `O=C(OCC#CCSc1nnc(-c2cccc3ccccc23)o1)c1ccc(F)cc1F`, in the assay with Furin (Homo sapiens), the Potency is 46.9 µM (active). Also, the Potency entry in [1] and in [6] was “inactive” each time. Also, the result in [7] was inactive.

For the compound `CC(C)c1nn2c(=O)cc(COC(=O)c3cccc(NC(=O)c4ccccc4F)c3)nc2s1`, the Potency result (with Furin (Homo sapiens); in assay [1]; in assay [6]; in assay [2]) was “inactive” throughout.

For the compound `O=c1oc2ccc3ccccc3c2cc1-c1nnc(Nc2ccc(Cl)cc2Cl)s1`, the Potency result (with Furin (Homo sapiens); in [1]; in [6]; in assay [2]) was “inactive” in each case.

In the case of `O=C(OCc1cccc(C(F)(F)F)c1)c1ccc(-c2nnn(Cc3ccc(F)cc3)n2)cc1`, the Potency result (in the assay with Furin (Homo sapiens); in [1]; in assay [6]; in assay [2]) was “inactive” throughout.

For `O=C(/C=C/c1ccc(C(F)(F)F)cc1)OC(C(=O)NC1CC1)c1ccccc1` (stereo not given), the Potency result (with Furin (Homo sapiens); in [1]; in assay [6]; in assay [2]) was “inactive” each time.

As for `O=C(OCC#CCSc1nnc(-c2cccc3ccccc23)o1)c1ccc(SC(F)(F)F)cc1`, the Potency in the assay with Furin (Homo sapiens) is 52.7 µM (active). Also, the Potency result in [1], in [6] and in assay [2] was “inactive” throughout. Also, in assay [7], the result was inactive.

Consider `O=C(OCC#CCSc1nnc(-c2cccc3ccccc23)o1)c1cc(F)c(F)c(F)c1`, for which the Potency with Furin (Homo sapiens) is 46.9 µM (active). The Potency entry in assay [1] was “inactive”. The outcome in assay [7] was inactive.

In the case of `O=C(CSc1nnc(-c2cccc([S+](=O)([O-])NC3CCCC3)c2)n1-c1ccc(F)cc1)Nc1ccc(C(=O)O)cc1`, the Potency result (with Furin (Homo sapiens); in assay [1]; in assay [6]; in assay [2]) was “inactive” in each case.

Regarding `O=C(CSc1nnc(-c2cccc([S+](=O)([O-])NC3CCCC3)c2)n1-c1ccccc1)Nc1ccc(C(=O)O)cc1`, the Potency result (in the assay with Furin (Homo sapiens); in assay [1]; in [2]) was “inactive” in each case.
